The campaign covered roughly 69,000 compounds. About 8,600 (12%) showed an effect of 50% or more. The full list was thinned out, with strong results kept by preference.
What follows are compounds tested on Plasmodium berghei (assay: Screen against P. berghei liver stage (PbLuc), transformed with Luciferase, at 10uM). Conditions: tested at 10 uM.
Type: functional, HepG2

| Structure (SMILES) | INHIBITION [%] |
| --- | --- |
| Cn1ccnc1CN1C[C@@H]2OCCN(c3ncccn3)[C@@H]2C1 | 28.7 |
| Cc1nn(C)c2cn(C(C)C(=O)NCc3cccc(F)c3)nc12 (stereo not given) | 58.2 |
| O=C(c1cccnc1N1CCCCC1)N1CCCC(n2ccnc2)C1 (stereo not given) | 22.55 |
| CC(C)=CCC1(C(=O)O)CCCN(CCC(=O)NC2CC2)C1 (stereo not given) | 61.8 |
| N#Cc1cccc(N2CCC(CO)(CCCc3ccccc3)CC2)n1 | 22 |
| COc1cc(Cl)cc(CN2CCCC(N3CCOCC3)C2)c1OC (stereo not given) | 15.7 |
| CNc1nc2cn(Cc3ccc(Cl)cc3)c(=O)c-2c[nH]1 | -14.7 |
| COc1ccnc(N2CCC(OCCN3CCCCC3)C2)n1 (stereo not given) | 42.4 |
| Cc1nn(C)c(C)c1C1COCCN1c1ncnc2sccc12 (stereo not given) | -7.11 |
| Cc1nc(CN2CCc3ncnc(-c4ccncc4)c3CC2)cs1 | 27.6 |
| COCc1nc(CN2CC(Cc3ccccc3)CC2=O)no1 (stereo not given) | -37.2 |
| COc1ccc(OC)c(CNC2CCCc3nc(N(C)C)ncc32)c1 (stereo not given) | 37.6 |
| Cc1[nH]nc(CCC(=O)NCC2CCN(C3CCCCC3)C2)c1C (stereo not given) | -57.5 |
| COCC[C@]1(O)CCN(CC(=O)NCc2ccccn2)C[C@H]1C | 25.4 |
| Cc1nccn1CCC1CCNCC1 | 39.6 |
| CCCc1nc(N2CCSCC2)c2c(n1)c(C)nn2CC | -3.47 |
| CC(NC(=O)N(C)CCCOc1ccccc1)c1nncn1C (stereo not given) | 0.914 |
| COCCNC(=O)Cn1cc(OCc2ccc(F)cc2)c(=O)cc1C | 25.8 |
| CC(C)CCN1C[C@@H]2C[C@H](C(=O)Nc3ccccc3)[C@H](C1)O2 | 33 |
| O=C1[C@@H]2CC[C@@H](CN(c3ncnc4ccsc34)C2)N1CC1CC1 | 78.9 |
| NCCCC(=O)NCC1(O)CCN(c2ccnc3cccnc23)C1 (stereo not given) | 8.3035 |
| CC(CNC(=O)c1ccncc1F)Oc1ccc(F)cc1 (stereo not given) | 28.2 |
| COc1ccc(-c2csc3c2c(N)nc(=O)n3CCN(C)C)cc1 | 50.8 |
| O=C(C1CCCC1)N1CC2(CCN(C3COC3)C2)OCc2ccccc21 (stereo not given) | 53.2 |
| CNC(=O)[C@@]12CCO[C@@H]1CCN(S(=O)(=O)c1cccnc1)C2 | 23.9 |
| CC(=O)N1CCC12CCN(Cc1ccco1)CC2 | 9.97 |
| N#Cc1ccc(C(=O)NS(=O)(=O)c2ccc(F)c(F)c2)cc1 | 58.3 |

| Structure (SMILES) | INHIBITION [%] |
| --- | --- |
| CCN(CC)S(=O)(=O)N1CCCC1c1nnc2n1CCCCC2 (stereo not given) | 20.9 |
| CCN(CC)S(=O)(=O)N(Cc1ccccn1)Cc1ccccc1C | 61.3 |
| Cc1nn(C(=O)c2cccnc2)c(C)c1C | 64.6 |
| Cc1ccc(C(=O)N2C[C@@H](OCc3cccnc3)[C@H]3OCCC[C@@H]32)o1 | 35.4 |
| Cc1nc2c(c(N[C@H](C(N)=O)C(C)C)n1)Cc1ccccc1OC2 | -19.8 |
| Cc1ccc(S(=O)(=O)NC(C)C#N)cc1Br (stereo not given) | 4.95 |
| CCOCC1CN(Cc2nccs2)Cc2nn(CC3CC3)cc21 (stereo not given) | 11.4 |
| CC(C)c1cc(NCC2(CO)CCCC2)ncn1 | 44.3 |
| CCn1cc2c(n1)C(COC)CN(C(=O)CCOc1ccccc1)C2 (stereo not given) | -37.9 |
| CC(C)c1cc(NCc2csc(N(C)C)n2)nc(N)n1 | 87 |
| Cc1cnc(N2C[C@H]3C[C@H](C(=O)N4CCN(C)CC4)N(C)[C@H]3C2)nc1 | -18.2 |
| CC(C)c1nncn1CCNC(=O)c1c(O)cc(F)cc1F | 8.86 |
| O=C(NCCNCC1CNc2ccnn2C1)c1ccc(F)cc1 (stereo not given) | 32.4 |
| COCCOCC(=O)Nc1ccnn1-c1ccc(Cl)cc1 | 54.6 |
| Cc1noc2ncc(C(=O)N3CCCC(n4ccnc4C)C3)cc12 (stereo not given) | 32.3 |
| Cc1ccc(NC2CCN(C(=O)c3cscn3)CC2)nn1 | -77.1 |
| CN1CCC(n2nc(Cc3cccc(Cl)c3)nc2Cn2cnnn2)CC1 | 15.7 |
| CCC(NC(=O)Nc1ccc(OC)c(C)c1)c1ccncc1 (stereo not given) | 26.6 |
| CSc1ccc(C(CNC(C)=O)N2CCc3sccc3C2)cc1 (stereo not given) | 34.9 |
| Cc1nnc(N2C[C@@H](OCC3CCCC3)[C@H]3OCCC[C@H]32)s1 | -36 |
| COc1ccc2c(ccn2CC(=O)NC[C@@H]2CCCN3CCCC[C@H]23)c1 | 54.8 |
| Cc1nc(-c2ccco2)ccc1C(=O)NCCN1CCN(C)CC1 | 23.5 |
| CCn1cc(-c2cc(-c3cc(CC(=O)O)cs3)nc(N)c2C#N)c(C)n1 | 37.6 |
| CCCc1nnc(NC(=O)NC(C)Cn2cccn2)s1 (stereo not given) | -45.6 |
| O=C1CCC2(CCN(CC[C@@H](O)c3ccccc3)CC2)CN1CC1CC1 | -51.7 |
| Cc1cc(C(=O)NCc2cccn2C)nn1C | 9.55 |
| CN(C)C(=O)Cc1nc(CN2CCn3c(nnc3C3CC3)C2)cs1 | 8.81 |

| Structure (SMILES) | INHIBITION [%] |
| --- | --- |
| Cc1nc(NC(=O)C(C)n2ncc(Br)c2C)sc1C (stereo not given) | 21.5 |
| Cc1ccc(C(=O)NCC(O)c2cccc(F)c2)c(=O)[nH]1 (stereo not given) | 52.5 |
| CCc1n[nH]c(C2CN(C(=O)c3cc(C(N)=O)cs3)CCO2)n1 (stereo not given) | -15.5 |
| Cc1nc(NC2CCCC2)cc(C2CCN2C(=O)c2cnn(C)c2)n1 (stereo not given) | 0.301 |
| COCC(=O)NCC[C@H]1CC(C)(C)Oc2ccc(OC)cc21 | 1.11 |
| CCOc1nnc(CN(C)C2CCCN(c3ccc(C)nn3)C2)s1 (stereo not given) | 46.7 |
| N#CC1CCN(C(=O)NCCc2ccc(Cl)s2)CC1 | -7.31 |
| Cc1cc(C)nc(N2C[C@H]3OC(=O)N(CCc4cccc(Cl)c4)[C@H]3C2)n1 | -17.8 |
| Cc1oc(-c2ccco2)nc1CNC1CCCN(c2cccnn2)C1 (stereo not given) | -21.55 |
| O=C(c1ccco1)N1CC[C@@H]2O[C@H](COCCN3CCCC3)CC[C@@H]21 | 24.1 |
| CSCCc1c(-c2ccccc2)ncn1CCNc1cccnc1 | 63.6 |
| O=C(c1cc(C2CC2)[nH]n1)N1CCN(Cc2ccsc2)CC1 | 36.4 |
| CCc1ccc(C2CCCN2C(=O)Cc2ccc(NC(C)=O)cc2)o1 (stereo not given) | 65.8 |
| O=C(CCc1ccc(-c2ccccc2)[nH]1)N1CCCC(n2ccnc2)C1 (stereo not given) | 3.5625 |
| COCc1nc(C2CC2)nn1-c1cc(Cl)ccc1OC | 51.1 |
| O=C(NC1CCCCC1)NC1CCCc2c1cnn2CCO (stereo not given) | -9.93 |
| O=C(CC1CC1)N1CCC2(CC1)CN(c1ccsc1)C(=O)CO2 | 38.1 |
| Cc1cc(C(=O)N2CCc3c(CN(C)C)nn(C)c3C2)[nH]n1 | 13.7 |
| Cc1ccc(CN2CC[C@H]3OCC[C@@H](C(=O)NC4CC4)[C@@H]3C2)o1 | 23.9 |
| O=C1CC2(CCN(c3nccc(-c4cc(C(=O)O)ccn4)n3)CC2)CN1 | 64.9 |
| COC(=O)COc1ccc(-c2noc(C3CCCO3)n2)cc1 (stereo not given) | 8.59 |
| CN(Cc1cc[nH]n1)C(=O)c1cn(Cc2c(F)cccc2F)nn1 | 19.3 |
| CN(C)Cc1cc(C2CCCCN2S(=O)(=O)c2cccc(Cl)c2)nn1C (stereo not given) | 37.8 |
| COCc1ccc(C(=O)N2CCCN(Cc3ccc(F)cc3)CC2)s1 | 14.3 |
| CC(=O)N1CCCN(C(=O)Nc2ccccc2N2CCOC2=O)CC1 | 1.37 |
| c1cc(CN2CCc3ncnc(C4CCOC4)c3CC2)ccn1 (stereo not given) | 29.8 |
| CCCN(C(=O)COC)c1nc2c(s1)CCc1c-2cnn1C | 5.13 |

| Structure (SMILES) | INHIBITION [%] |
| --- | --- |
| CCN1CC(C(=O)NCc2noc(Cc3ccccc3)n2)CCC1=O (stereo not given) | 17.6 |
| CN(Cc1ccn[nH]1)Cc1c[nH]nc1-c1ccc(F)cc1 | 77.2 |
| CCC(C)N(Cc1cccnc1)Cc1cc2c(cc1Cl)OCO2 (stereo not given) | 58.5 |
| CC(=O)N1CCN(Cc2ccc(C)o2)CC2(CC(=O)N(C)C2)C1 (stereo not given) | 3.81 |
| Cc1ccc(NC(=O)C2CSCN2C(=O)c2cnsn2)c(C)c1 (stereo not given) | -50.6 |
| CN(C(=O)c1ccc(-n2ncc(C#N)c2N)cc1)C1CCCC1 | -8.11 |
| CCNc1ncc(C(=O)NCCc2ccc(C)c(C)c2)cn1 | -4.21 |
| CC(C)OCc1nn(CC2CC2)c2c1CN(Cc1ccco1)CC2 | -107 |
| CC(=O)N1[C@H](CN(C)C)C[C@@H]2CN(C(=O)c3cnc(C)cn3)CC[C@@H]21 | -50.4 |
| Cc1ccc(C(=O)N2C[C@@H](OCc3cccnc3)[C@H]3OCCC[C@H]32)o1 | 10.6 |
| Cc1nc(CN2CCCC2c2noc(C3CC3)n2)nc2ccccc12 (stereo not given) | 80.25 |
| CC1=C(C(N)=O)C(c2cn(C)nc2C)N2C(=O)CSC2=N1 (stereo not given) | -20.5 |
| NC(=O)CN1CCc2c(Br)ccc(F)c2C1 | -15 |
| COc1cccc(-c2noc(C3CCN(Cc4ccccc4C)C3)n2)c1 (stereo not given) | 45.6 |
| Cc1ccc(C(=O)O)cc1-c1cccc2c1CCNC2 | 15.8 |
| CC(C)[C@H]1CN(Cc2c[nH]cn2)C[C@@H]1NC(=O)CC1CCC1 | 57.3 |
| Cc1ccc2c(c1)[C@@H](CC(=O)N1CCN(C)CC1)CCO2 | -12.2 |
| Cc1noc(OCC(=O)N2CCCCC2C)n1 (stereo not given) | -26.4 |
| COC(=O)c1ccc(N(C(=O)c2cscn2)C(C)C)c(C)c1 | 27 |
| O=C(c1ccc2[nH]ccc2c1)N1Cc2nc(CN3CCCC3)oc2C1 | 31.4 |
| OCC1CCC2(CC1)CN(Cc1ccccn1)Cc1ccccc1O2 (stereo not given) | 21 |
| CN(Cc1cc(Br)cn1C)C(=O)Cc1cccnc1 | -91.4 |
| CN(Cc1nnc2n1CCC2)C(=O)c1ccc2c(c1)OCCO2 | -2.53 |
| Cc1ccc(N2CCCC(NCC(=O)Nc3cc(C)nn3C)C2)nn1 (stereo not given) | 21 |

From ChEMBL document CHEMBL4513216, “Probing the Open Global Health Chemical Diversity Library for Multistage-Active Starting Points for Next-Generation Antimalarials” (ACS Infect Dis, 2020)
